From the OligoGym collection come the findings set out here.
Also: reference of the scale not given here.

One experiment has as its target MAGEA2B. In words: pooled miR-30 sensor sort-seq; sequence = guide strand. The settings on record: shRNA.
For the sequence TTGCATGAGCAGCTTCCTGGGA, the sensor-assay potency score (higher = more potent) was -0.244.

The sequence AAAATGAACCAACTCAACCATC yielded a sensor-assay potency score (higher = more potent) of -1.2.

Sequence TCTTCCTACTGATTGCTGCTTG returned a sensor-assay potency score (higher = more potent) of -0.703.

In turn, TCCAGGTCGGGAAACATTCTTG showed a sensor-assay potency score (higher = more potent) of -1.23.

In turn, TCTTGCATGAGCAGCTTCCTGG gave a sensor-assay potency score (higher = more potent) of -1.1.

Regarding TAGTGTATGGTGCAGGACTTTC, the sensor-assay potency score (higher = more potent) is -1.11.

In turn, ACCAACTCAACCATCTTCCTAC showed a sensor-assay potency score (higher = more potent) of -1.03.

ATTTCTGAGGACACTCTCCAGC came in with a sensor-assay potency score (higher = more potent) of -1.24.

In the case of TCTGAGGACACTCTCCAGCATT, the sensor-assay potency score (higher = more potent) was -1.1.

A further experiment deals with MAGEA8. The description is as above. The settings on record: shRNA.
In the case of TTTATGTCTTTATCTCATGTAT, the sensor-assay potency score (higher = more potent) is -0.397.

In turn, TTCCTCAGCCTTGTAGCGCTGA returned a sensor-assay potency score (higher = more potent) of 0.23.

Regarding TTTGATGACACTCTCAAGCATT, the sensor-assay potency score (higher = more potent) was -0.926.

TAATCCTCTGCTCTTGTAGTGT gave a sensor-assay potency score (higher = more potent) of -0.188.

TTCTCATCAAGTGCTTCCCGGA registered a sensor-assay potency score (higher = more potent) of -0.615.

As for TAGCGCACAGGATCACTGCCGG, the sensor-assay potency score (higher = more potent) is -0.803.

Sequence TTCTTTATGTCTTTATCTCATG gave a sensor-assay potency score (higher = more potent) of -1.14.

For the sequence ATCAATGCCAAAGATCACCTGC, the sensor-assay potency score (higher = more potent) amounted to 0.274.

Consider TAGAGGAGGAGGATGCAGCCTT, for which the sensor-assay potency score (higher = more potent) is -0.332.

With TGTGGGAATCTGCACATCCATA, the sensor-assay potency score (higher = more potent) was -1.63.

Regarding TTTCTCATCAAGTGCTTCCCGG, the sensor-assay potency score (higher = more potent) is -0.5.

The next experiment concerns the target MAGED2. The experiment is described as above. The settings on record: shRNA.
Sequence TTTCTTGGCTTTGACCTTGGGC yielded a sensor-assay potency score (higher = more potent) of 0.00108.

For the sequence TTTGATGATGTCCTTCAGCATG, the sensor-assay potency score (higher = more potent) was -1.48.

Sequence TTGATGGGAATCTTCGTCTGGT came in with a sensor-assay potency score (higher = more potent) of -0.0413.

With TTCTTTTGTACCTTGCAGGCAA, the sensor-assay potency score (higher = more potent) was 0.18.

TTCTTTGATGATGTCCTTCAGC: the sensor-assay potency score (higher = more potent) was -0.636.

Take TTGGGTGAGTCCTTAGTCGTTC: the sensor-assay potency score (higher = more potent) is -0.156.

TCGAGCTCTAATCTCGGCCCTA yielded a sensor-assay potency score (higher = more potent) of -0.609.

As for TTTAGCTTCTGCTCCCGCCTGG, the sensor-assay potency score (higher = more potent) is -0.0182.

In the case of TTTTGAGACCTTCACATCCTCT, the sensor-assay potency score (higher = more potent) is -1.1.

AACAGAGTCTGCATCATCGAGC gave a sensor-assay potency score (higher = more potent) of -0.281.

TTGTATTGACCTTTGTATCAGC: the sensor-assay potency score (higher = more potent) is -0.669.

Another experiment addresses MAGOHB. The experiment is described as above. The settings on record: shRNA.
TTACATCAATAAGAGAACCTAT yielded a sensor-assay potency score (higher = more potent) of -0.7.

As to TACAATTTCAAGCTCCTGTCGG, the sensor-assay potency score (higher = more potent) amounted to 0.0556.

As to TTTTCTGATCATCACATCATTT, the sensor-assay potency score (higher = more potent) was -1.33.

For AATTACAATTTCAAGCTCCTGT, the sensor-assay potency score (higher = more potent) is 0.142.

AAACTAAACATTTCAAGTCTTG came in with a sensor-assay potency score (higher = more potent) of -0.697.

Sequence TTCTTTTGTAATTTCACTGTCA gave a sensor-assay potency score (higher = more potent) of 0.267.

The sequence TCTTCTTTTGTAATTTCACTGT had a sensor-assay potency score (higher = more potent) of -0.146.

Sequence ATATCTAAGCTTTCCGTCCGGC came in with a sensor-assay potency score (higher = more potent) of -0.264.

On to TTCGAACTCCAGAAACTCGTGC, for which the sensor-assay potency score (higher = more potent) stood at 0.282.
